About 240 (0.067%) of roughly 360,000 compounds were called active. Rule as the data show it: active = activation above about 50%; inconclusive = mostly about 30% to 49%; inactive = weaker than that. Only a selection was taken, and actives are over-represented in it overall.
Test: qHTS of IL-2 Activators; also: 0% is about no effect
Details: IL-2 activation reporter assay, cell-based qHTS; stronger effect = higher value; in transgenic mouse T cells; stimulated with anti-CD3/CD4/CD28 beads
Text: The adaptive immune response against any infectious agent begins with the activation of an antigen specific T cell. This relatively rare and inert ("naive") T cell undergoes a massive proliferative expansion and differentiation process to generate sufficient number of potent pathogen-specific effector T cells. The effector T cells fight the infection by making cytokines and helping other cells to become fully armed as well. If any naive T cell has antigen receptors (TCRs) that can be activated by self peptides, then a variety of regulatory mechanisms kick in to prevent this cell from performing to its full potential. These processes collectively constitute the phenomenon of immunological tolerance and their failure leads to autoimmunity. One arm of tolerance involves generation of biochemical negative feedback downstream of the TCR (tuning). This is especially relevant to self antigens present in the body over long periods of time (chronic), which form the bulk of our proteome. The negative feedback serves to tune the TCR signaling, such that the ambient antigenic stimulation is nullified intracellularly. Unfortunately, this critical machinery serves as a target for chronic viral, bacterial and parasitic infections (as well as tumors), which can evade a robust immune response, simply by allowing T cells to tune down their signaling to pathogen or malignancy derived antigens. As such, disrupting the tuning in such cases would allow the tolerant T cell to function again and deliver a robust effector response.
If a therapeutic can restore responsiveness to the tuned down T cell, even for a short time, they could combat the pathogen without any additional immunization. To that end, we have developed a sensitive HTS T cell based assay based on IL-2. This assay will be screened against the Molecular Libraries Small Molecule Repository (MLSMR) to find small molecules that could elicit this response.
NIH Chemical Genomics Center [NCGC]
NIH Molecular Libraries Probe Centers Network [MLPCN]
Assay Submitter (PI): Ron Schwartz, NIAID
4 microL (750 cells/well) of unstimulated transgenic mouse T cells (columns 1-3,5-48) are dispensed into Aurora LoBase, black clear-bottom 1536-well assay plates; column 4 receives an identical concentration of transgenic memory T cells as a non-tolerant control. Compounds are then transferred via Kalypsys pin tool equipped with 1536-pin array (10 nL slotted pins, V&P Scientific, San Diego, CA). Following addition of compound and a 60 minute incubation, 1 microL of bead stimulation solution ((0.04 micron Fluospheres (Life technologies, CA) coated with 10ug/ml each anti-CD3 and anti-CD4 (clones 2C11 and GK1.5, BD Biosciences, CA) and mixed with 1ug/ml anti-CD28 (clone PV-1, BD biosciences, CA)). columns 2-48) is added to stimulate the IL-2 response pathway; media is instead added to column 1 as an unstimulated control, while PMA/ionomycin (Sigma Aldrich, MO) is added to column 3 as a control for IL-2 tolerance bypass. The plates are then incubated at 37 degrees C for 18 hours. EGFP and DsRed signal are then detected using an Acumen eX3 Explorer fluorescent plate cytometer. All cells are dispensed in cell media containing EHAA (Quality Biologicals, MD), RPMI (Quality Biologicals, MD), Glutamine (Life Technologies, CA), Penicillin/Streptomycin (Quality Biologicals, MD), 2-ME (Sigma Aldrich, MO) and 10% FBS (Gemini Bioproducts, CA) .

Compound	activation
Cc1cc([N+](=O)[O-])nn1CCCC(=O)Nc1cccnc1Cl	-0.291% (inactive)
CCOCc1nnc(NC(=O)CCS(=O)(=O)Cc2ccccc2)s1	2.97% (inactive)
CCC(C)Sc1nc2c(cnn2-c2ccc(F)cc2)c(=O)[nH]1 (stereo unspecified)	-4.9% (inactive)
COc1cccc(C(NC(C)=O)c2nc(-c3ccccc3OC)cs2)c1 (stereo unspecified)	0.438% (inactive)
CCOc1cc(S(=O)(=O)NC2CC(C)(C)NC(C)(C)C2)ccc1F	0.923% (inactive)
COc1ccccc1CNC(=O)C1CCCN(S(=O)(=O)c2cccc3cccnc23)C1 (stereo unspecified)	-1.32% (inactive)
CCN(CC)c1ccc(NC(=O)C2CCC(CNc3c(N4CCCC4)c(=O)c3=O)CC2)c(C)c1 (stereo unspecified)	-0.247% (inactive)
O=S(=O)(NCc1ccccc1Br)c1ccccc1Br	0.131% (inactive)
CC(=O)N(Cc1cccs1)C1CCOC(C)(C)C1 (stereo unspecified)	-0.456% (inactive)
CC(C)(C)C(=O)NNC(=O)c1ccc(Oc2cc(Cl)cc(Cl)c2)o1	0.282% (inactive)
CC1=C(C(=O)N2CCOCC2)CC(CC(=O)NCCN2CCOCC2)C(=O)N1CCC1=CCCCC1 (stereo unspecified)	2.16% (inactive)
CCC(=O)c1ccc(OCC(O)Cn2nc(C)c(C(C)=O)c2C)cc1 (stereo unspecified)	-0.63% (inactive)
COCCN(C(=O)CCC(=O)Nc1nccs1)C(C(=O)NCCC(C)C)c1ccc(F)cc1 (stereo unspecified)	-1.07% (inactive)
Cn1cccc1Cc1nnc(SCC(=O)NCCc2ccccc2)n1-c1ccc(F)cc1	-0.845% (inactive)
c1csc(CN2CCN(Cc3cccs3)C2c2cccs2)c1	0.339% (inactive)
O=C(NNC(=S)NC1CC2CCC1C2)c1ccc(Cl)cc1 (stereo unspecified)	-0.932% (inactive)
CC(=O)NC12CC3CC(C1)CC(C(=O)N1CCN(C(=O)c4ccco4)CC1)(C3)C2	2.63% (inactive)
COc1ccc(CNC(=O)CN2C(=O)NC3(CCCc4sccc43)C2=O)cc1 (stereo unspecified)	1.66% (inactive)
Cc1cnc(C(=O)N2CCCC(C(=O)c3ccc(C(F)(F)F)cc3)C2)cn1 (stereo unspecified)	0.823% (inactive)

Compound	activation
CCCC1NC(=O)NC(C)=C1C(=O)OCC (stereo unspecified)	-3.34% (inactive)
Cc1ccc(N(Cc2cc(=O)[nH]c3ccccc23)C(=O)CCl)cc1	-4.77% (inactive)
CCCS(=O)(=O)N1CCN=C1SCc1cccc(F)c1	1.16% (inactive)
Cc1c(NC(=O)CSCc2ccccc2)cccc1C(=O)O	3.04% (inactive)
Cc1ccc(S(=O)(=O)CC(=O)Nc2sc(C)c(C)c2C(N)=O)cc1	0.0351% (inactive)
OCC1(CO)CC2(C1)CC(CO)(CO)C2	0.276% (inactive)
Cc1ccc(OCCNC(=O)CN2C(=O)NC3(CCCC3)C2=O)cc1	-0.135% (inactive)
COc1cc(C(F)(F)F)nc2c(Br)c(C(C)(C)C)nn12	-2.42% (inactive)
C[C@H]1COc2cc(N3CCSCC3)ccc2S(=O)(=O)N1	0.723% (inactive)
O=C1C=CC(=O)N1c1ccc(N2CCCCC2)cc1	-7.5% (inactive)
O=C(NCCCNC(=O)NC1CCCCC1)NC1CCCCC1	2.89% (inactive)
CC(=O)CC[C@@H](C)O[C@@H]1OC(C)[C@H](O)CC1O (stereo partly specified)	0.121% (inactive)
O=S1(=O)C=C(SCCN2CCCC2)c2ccccc21	5.28% (inactive)
Cc1ccccc1OC(=O)Cn1c(C(F)(F)F)nc2ccccc21	0.516% (inactive)
Cc1cc(C)cc(C(=O)NC(CC(N)=O)c2ccc(N3CCC(N4CCCCC4)CC3)c([N+](=O)[O-])c2)c1 (stereo unspecified)	-0.417% (inactive)
CCOc1ccccc1NC(=O)C12CC3CC(C1)CC(c1ccc(C)cc1)(C3)C2	-4.57% (inactive)
CC(C)(C)NC(=O)C(c1ccc(Cl)cc1)N(CCO)C(=O)c1snc(C(N)=O)c1N (stereo unspecified)	0.402% (inactive)
CSc1nsc(SC)c1NC(=O)OC1CCCCC1	-1.77% (inactive)
COc1ccc(N2CCN(CCNC(=O)CCN3C(=O)COc4ccccc43)CC2)cc1	-1.26% (inactive)

Compound	activation
COC(=O)c1cc2c(ccn2C)n1C	-0.203% (inactive)
CC(=O)N1CC[n+]2c(-c3ccc([N+](=O)[O-])cc3)csc21	-2.73% (inactive)
CCCCN(C(=O)/C=C/c1ccco1)c1c(N)n(CC(C)C)c(=O)[nH]c1=O	5.81% (inactive)
COc1ccc(NC(=O)/C(N=Nc2cccc(S(=O)(=O)Nc3ccc(SC(F)F)cc3)c2)=C(\C)O)cc1	0.0635% (inactive)
Cc1cccc(NC(=O)CSc2nc3c(c(=O)[nH]2)CCC3)c1C	-0.45% (inactive)
CCOC(=O)C1CCN(c2c(Nc3cc(C)cc(C)c3)c(=O)c2=O)CC1	3.74% (inactive)
Cc1ccc(C(CC(=O)O)NC(=O)c2ccc(S(=O)(=O)N3CCCC3)cc2)cc1 (stereo unspecified)	0.29% (inactive)
CCCc1nc(SCC(=O)Nc2ccc(S(=O)(=O)N(C)C)cc2)c2ccccc2n1	-0.583% (inactive)
CC1=NN(C(C)C)C(=O)C1	-0.959% (inactive)
COC(C[C@@H]1O[C@@H]1C(=O)[C@@H](C)OCc1ccccc1)OC	0.368% (inactive)
CCCn1c(C(Cc2ccccc2)NC(=O)COC)nc2ccccc21 (stereo unspecified)	0.549% (inactive)
CC1=C[C@H]2Cc3cc(C)cc(C)c3S(=O)(=O)[C@@H]2C=C1	0.251% (inactive)
CCCCN=C1C([N+](=O)[O-])=CC=C2C1=NC1(CCCCC1)N2O	-0.493% (inactive)
CN1CCN(C2Cc3ccc(Cl)cc3Sc3ccc(F)cc32)CC1 (stereo unspecified)	-2.1% (inactive)
CC1(Oc2ccc(Cl)cc2)CCN(Cc2csc3ccccc23)C1 (stereo unspecified)	0.192% (inactive)
CCNc1c(NS(=O)(=O)c2ccc(C3CCCCC3)cc2)c(=O)oc2ccccc12	-0.121% (inactive)
O=C(CCN1C(=O)/C(=C/c2cccs2)SC1=S)NNC(=O)c1cccc(O)c1	133% (active)
Nc1ccc(N=Nc2ccccc2Cl)c(N)n1	0.821% (inactive)
